# Source: the supplement of paper PMC6411743
# ± gives the standard deviation of the averaged measurements. About 6,200 targets were measured; listed, in parts, are those with the largest changes and a random draw of the rest.
# Experiments:
# Test in all cases: NP40-soluble protein abundance relative to vehicle (solubility fold change) (ratio); higher = more soluble protein in presence of AMP-PNP
# A0A0A0MSG2|J3KNW4|Q14192 = molecular target: T1, A0A0A0MSG2|J3KNW4|Q14192 (UniProt Q14192)
# T1 sequence (whole entry): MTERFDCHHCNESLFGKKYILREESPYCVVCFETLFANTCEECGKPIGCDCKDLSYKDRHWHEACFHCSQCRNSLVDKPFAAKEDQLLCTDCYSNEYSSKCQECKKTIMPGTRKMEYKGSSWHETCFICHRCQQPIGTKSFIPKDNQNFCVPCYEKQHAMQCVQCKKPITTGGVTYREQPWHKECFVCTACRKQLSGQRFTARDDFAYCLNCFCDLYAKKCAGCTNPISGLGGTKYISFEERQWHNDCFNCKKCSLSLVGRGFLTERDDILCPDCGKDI
# How it was run: (§1)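 Jurkat crude lysate prepared with a Dounce homogeniser was treated at eight concentrations spanning 0.1 to 10 mM, 10 min at room temperature then 3 min at 37 °C. Solubilisation with 0.8% NP40 and benzonase and ultracentrifugation preceded TMT labelling of the supernatant for LC-MS/MS. Fold change against the detergent-processed vehicle was determined per replicate from vsn-normalised intensities, across three independent experiments.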
# A0A0U1RRH6|O94880 = molecular target: T2, A0A0U1RRH6|O94880 (UniProt O94880)
# T2 sequence (whole entry): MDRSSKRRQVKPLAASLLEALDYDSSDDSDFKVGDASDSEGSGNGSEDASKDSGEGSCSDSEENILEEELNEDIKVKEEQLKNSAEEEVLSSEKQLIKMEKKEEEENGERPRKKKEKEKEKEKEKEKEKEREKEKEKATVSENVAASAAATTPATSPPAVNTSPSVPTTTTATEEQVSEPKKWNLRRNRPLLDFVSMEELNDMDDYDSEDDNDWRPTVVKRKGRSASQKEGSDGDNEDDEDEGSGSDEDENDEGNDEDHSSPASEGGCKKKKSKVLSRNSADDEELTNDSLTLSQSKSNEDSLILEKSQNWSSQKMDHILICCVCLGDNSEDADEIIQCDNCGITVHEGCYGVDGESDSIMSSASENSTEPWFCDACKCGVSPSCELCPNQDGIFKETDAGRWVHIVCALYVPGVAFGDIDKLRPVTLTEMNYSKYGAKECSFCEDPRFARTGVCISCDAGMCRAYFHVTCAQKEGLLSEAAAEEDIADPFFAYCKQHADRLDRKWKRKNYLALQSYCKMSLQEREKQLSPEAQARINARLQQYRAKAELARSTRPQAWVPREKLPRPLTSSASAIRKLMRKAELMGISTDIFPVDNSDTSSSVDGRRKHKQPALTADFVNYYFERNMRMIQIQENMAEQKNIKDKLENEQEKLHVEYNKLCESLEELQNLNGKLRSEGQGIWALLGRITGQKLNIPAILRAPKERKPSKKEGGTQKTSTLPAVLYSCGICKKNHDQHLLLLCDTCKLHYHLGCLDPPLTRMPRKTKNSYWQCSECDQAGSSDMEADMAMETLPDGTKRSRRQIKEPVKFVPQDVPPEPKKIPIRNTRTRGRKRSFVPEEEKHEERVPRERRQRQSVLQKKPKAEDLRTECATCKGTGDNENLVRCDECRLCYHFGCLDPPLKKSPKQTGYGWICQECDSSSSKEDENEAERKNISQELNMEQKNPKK
# How it was run: as §1
# ACOX3 = molecular target: T3, ACOX3 (UniProt O15254)
# T3 sequence (whole entry): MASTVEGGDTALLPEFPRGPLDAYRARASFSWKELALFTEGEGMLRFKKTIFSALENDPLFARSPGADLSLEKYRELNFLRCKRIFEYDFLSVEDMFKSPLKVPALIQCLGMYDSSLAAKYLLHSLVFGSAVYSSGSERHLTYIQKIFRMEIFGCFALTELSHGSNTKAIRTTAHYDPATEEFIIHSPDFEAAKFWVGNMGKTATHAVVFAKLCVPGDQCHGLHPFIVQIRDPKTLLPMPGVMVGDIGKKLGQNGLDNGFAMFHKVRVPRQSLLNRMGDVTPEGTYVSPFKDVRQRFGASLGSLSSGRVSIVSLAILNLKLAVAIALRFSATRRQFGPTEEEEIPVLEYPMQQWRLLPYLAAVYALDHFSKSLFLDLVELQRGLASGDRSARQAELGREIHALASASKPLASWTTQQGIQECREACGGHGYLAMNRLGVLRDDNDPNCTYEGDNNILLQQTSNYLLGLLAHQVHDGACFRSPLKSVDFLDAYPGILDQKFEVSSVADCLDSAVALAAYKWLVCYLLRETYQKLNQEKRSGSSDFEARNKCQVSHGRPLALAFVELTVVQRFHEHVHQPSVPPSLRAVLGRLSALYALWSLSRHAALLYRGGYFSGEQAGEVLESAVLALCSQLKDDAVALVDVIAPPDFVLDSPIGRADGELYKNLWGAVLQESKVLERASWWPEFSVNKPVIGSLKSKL
# How it was run: as §1
# C9JI46|Q8N3X6|Q8N3X6-3 = molecular target: T4, C9JI46|Q8N3X6|Q8N3X6-3 (UniProt Q8N3X6)
# T4 sequence (whole entry): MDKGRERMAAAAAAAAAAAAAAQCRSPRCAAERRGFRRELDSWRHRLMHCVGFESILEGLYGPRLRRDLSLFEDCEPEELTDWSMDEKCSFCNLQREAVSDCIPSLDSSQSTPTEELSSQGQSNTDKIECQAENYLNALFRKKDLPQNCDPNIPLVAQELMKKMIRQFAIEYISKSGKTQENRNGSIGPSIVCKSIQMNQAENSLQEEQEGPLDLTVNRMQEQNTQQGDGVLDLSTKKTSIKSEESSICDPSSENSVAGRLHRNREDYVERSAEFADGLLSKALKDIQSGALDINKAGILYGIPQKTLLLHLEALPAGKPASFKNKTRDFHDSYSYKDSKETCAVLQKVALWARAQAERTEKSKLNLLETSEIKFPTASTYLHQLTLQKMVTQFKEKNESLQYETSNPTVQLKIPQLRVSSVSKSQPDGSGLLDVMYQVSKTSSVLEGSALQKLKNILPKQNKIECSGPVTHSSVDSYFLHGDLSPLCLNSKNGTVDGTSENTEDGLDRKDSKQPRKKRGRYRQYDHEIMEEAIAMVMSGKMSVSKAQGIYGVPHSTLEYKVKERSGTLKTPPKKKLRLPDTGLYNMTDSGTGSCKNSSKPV
# How it was run: as §1
compound,measurement,setting,value
Nc1ncnc2c1ncn2[C@@H]1O[C@H](COP(=O)(O)OP(=O)(O)NP(=O)(O)O)[C@@H](O)[C@H]1O [adenylyl imidodiphosphate],NP40-soluble protein abundance,A0A0A0MSG2|J3KNW4|Q14192; concentration: 1mM,0.991 ± 0.05
same,NP40-soluble protein abundance,A0A0A0MSG2|J3KNW4|Q14192; concentration: 2mM,0.988 ± 0.09
same,NP40-soluble protein abundance,A0A0A0MSG2|J3KNW4|Q14192; concentration: 4mM,1.02 ± 0.048
same,NP40-soluble protein abundance,A0A0A0MSG2|J3KNW4|Q14192; concentration: 6mM,0.966 ± 0.036
same,NP40-soluble protein abundance,A0A0A0MSG2|J3KNW4|Q14192; concentration: 8mM,0.979 ± 0.083
same,NP40-soluble protein abundance,A0A0A0MSG2|J3KNW4|Q14192; concentration: 10mM,0.947 ± 0.035
same,NP40-soluble protein abundance,A0A0U1RRH6|O94880; concentration: 1mM,1.02 ± 0.036
same,NP40-soluble protein abundance,A0A0U1RRH6|O94880; concentration: 2mM,1.07 ± 0.03
same,NP40-soluble protein abundance,A0A0U1RRH6|O94880; concentration: 4mM,1.14 ± 0.025
same,NP40-soluble protein abundance,A0A0U1RRH6|O94880; concentration: 6mM,1.21 ± 0.017
same,NP40-soluble protein abundance,A0A0U1RRH6|O94880; concentration: 8mM,1.27 ± 0.035
same,NP40-soluble protein abundance,A0A0U1RRH6|O94880; concentration: 10mM,1.36 ± 0.092
same,NP40-soluble protein abundance,ACOX3; concentration: 1mM,0.977 ± 0.053
same,NP40-soluble protein abundance,ACOX3; concentration: 2mM,0.928 ± 0.076
same,NP40-soluble protein abundance,ACOX3; concentration: 4mM,0.967 ± 0.031
same,NP40-soluble protein abundance,ACOX3; concentration: 6mM,0.957 ± 0.057
same,NP40-soluble protein abundance,ACOX3; concentration: 8mM,0.972 ± 0.07
same,NP40-soluble protein abundance,ACOX3; concentration: 10mM,0.918 ± 0.089
same,NP40-soluble protein abundance,C9JI46|Q8N3X6|Q8N3X6-3; concentration: 1mM,0.985 ± 0.021
same,NP40-soluble protein abundance,C9JI46|Q8N3X6|Q8N3X6-3; concentration: 2mM,1.024 ± 0.0091
same,NP40-soluble protein abundance,C9JI46|Q8N3X6|Q8N3X6-3; concentration: 4mM,1.01 ± 0.058
same,NP40-soluble protein abundance,C9JI46|Q8N3X6|Q8N3X6-3; concentration: 6mM,0.992 ± 0.017
same,NP40-soluble protein abundance,C9JI46|Q8N3X6|Q8N3X6-3; concentration: 8mM,0.952 ± 0.014
same,NP40-soluble protein abundance,C9JI46|Q8N3X6|Q8N3X6-3; concentration: 10mM,1 ± 0.039
